Among the data in PubChem BioAssay are z-score and composite z-score values, retold here.

Assay [1] is described as follows: optical density shifts of acrAB sulA E. coli – strain DRC41, OD650, 48 h, E. coli filamentation inducer project, primary screen (AID 1152).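 Note: E. coli MC1000 strain DRC41 lacking acrAB efflux pump and sulA.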 As to conditions: higher = more signal, called active from +8 up or from −8 down.
The nature of assay [2]: probe aLefty1 binding on compound microarray – biochemical, small-molecule microarray, 635/667 nm fluorescence, primary screen (AID 1153).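 Note: score merges spot fluorescence with signal-to-noise ratio from the scanned slide images.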 As to conditions: higher = more signal.
Assay [3] is described as follows: plasmodial surface anion channel blockers, osmotic lysis – cell-based, P. falciparum Indochina, OD700, 1 h, primary screen (AID 1154). Particulars: P. falciparum Indochina infected RBC osmotic lysis, higher = more signal, called active from +8 up or from −8 down.
A short description of assay [4]: plasmodial surface anion channel blockers, osmotic lysis – cell-based, P. falciparum Indochina, OD700, 2 h, primary screen (AID 1155).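 Note: lysis reports solute entry through the parasite surface anion channel PSAC.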 Particulars: P. falciparum Indochina infected erythrocytes, higher = more signal, called active from +8 up or from −8 down.
Assay [5] can be described thus: changes in parasitized red cell lysis, either direction – P. falciparum Indochina, OD700, 3 h, PSAC antagonist project, primary screen (AID 1156). As to conditions: P. falciparum-infected erythrocytes, osmotic lysis, higher = more signal, called active from +8 up or from −8 down.
The nature of assay [6]: plasmodial surface anion channel blockers, osmotic lysis – cell-based, P. falciparum Indochina, OD700, 18 h, primary screen (AID 1157). As to conditions: P. falciparum Indochina infected erythrocytes, osmotic lysis OD700, 18 h; higher = more signal, called active from +8 up or from −8 down.
The nature of assay [7]: S6 kinase pathway phospho-S6 level changes – cell-based, A549, cytoblot, luminescence, serum-stimulated, primary screen (AID 1158).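 Note: serum-stimulated A549 lung adenocarcinoma cells; signal is phosphorylated S6 detected by cytoblot immunostaining with HRP secondary.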 Particulars: 5 h, higher = more signal.
Assay [8] has as its target NADPH oxidase 2 (Homo sapiens) (UniProt P04839). Nature of the assay: compounds shifting NOX2 Amplex Red fluorescence – cell-based, HEK293-NOX2, PMA-stimulated, NOX inhibitor project, primary screen (AID 1159). Note: test concentration not given here. As to conditions: 45 min, higher = more signal, called active from +8 up or from −8 down.
Assay [9] has as its target NADPH oxidase 4 (Homo sapiens) (UniProt Q9NPH5). Briefly: compounds shifting NOX4 Amplex Red fluorescence – cell-based, HEK293-NOX4, tetracycline-induced, NOX inhibitor project, primary screen (AID 1160). As to conditions: HEK293-NOX4, Amplex Red H2O2 fluorescence, 45 min; higher = more signal, called active from +8 up or from −8 down.
Assay [10] concerns the target NADPH oxidase 5 (Homo sapiens) (UniProt Q96PH1). Nature of the assay: compounds shifting NOX5 Amplex Red fluorescence – cell-based, HEK293-NOX5, NOX inhibitor project, primary screen (AID 1161). As to conditions: HEK293-NOX5, ionomycin, 45 min, higher = more signal.
The nature of assay [11]: compound effects on lung adenocarcinoma cell viability – A549, calcein-AM fluorescence, 48 h, basal, profiling panel (AID 1162). Note: test concentration not given here. Particulars: higher = more signal.
Assay [12] is described as follows: compound effects on differentiated 3T3-L1 adipocyte viability – cell-based, 3T3-L1 adipocytes, calcein-AM fluorescence, 48 h, basal, profiling panel (AID 1163). Note: test concentration not given here. Particulars: 3T3-L1 adipocytes viability, higher = more signal.
The nature of assay [13]: compound effects on hepatocellular carcinoma cell viability – HepG2, calcein-AM fluorescence, 48 h, basal, profiling panel (AID 1164). Note: test concentration not given here. As to conditions: higher = more signal.
Assay [14] in a line: compound effects on multiple myeloma cell viability – MM1S, calcein-AM fluorescence, 48 h, basal, profiling panel (AID 1165).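 Note: viability of MM1S multiple myeloma cells under basal unstimulated conditions; test concentration not given here.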 Particulars: higher = more signal.
The nature of assay [15]: calcein-AM signal in unstimulated myeloma cells – cell-based, calcein-AM fluorescence, 48 h, PK04 Diversity Set, profiling panel (AID 1166).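 Note: cells grown under basal conditions without added stimulus; test concentration not given here.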 As to conditions: RPMI8226 myeloma viability, higher = more signal.
The nature of assay [16]: JC-1 mitochondrial signal, unstimulated HepG2 cells – cell-based, JC-1 fluorescence, 24 h, 100 nL compound, profiling panel (AID 1167). Note: test concentration not given here. As to conditions: HepG2 mitochondrial potential, higher = more signal.
A short description of assay [17]: JC-1 mitochondrial signal, unstimulated adipocytes – cell-based, JC-1 fluorescence, 3T3-L1 adipocytes, 24 h, 100 nL compound, profiling panel (AID 1168). Note: test concentration not given here. As to conditions: JC-1 mitochondrial fluorescence, higher = more signal, called active from +8 up or from −8 down.
Assay [18] is described as follows: JC-1 mitochondrial signal, unstimulated myeloma cells – cell-based, JC-1 fluorescence, RPMI8226, 24 h, 100 nL compound, profiling panel (AID 1169). Note: test concentration not given here. Particulars: JC-1 mitochondrial potential fluorescence, higher = more signal.
The nature of assay [19]: JC-1 mitochondrial signal, unstimulated MM1S myeloma – cell-based, JC-1 fluorescence, 24 h, 100 nL compound, profiling panel (AID 1170). Note: test concentration not given here. As to conditions: MM1S mitochondrial potential, higher = more signal.
Assay [20] is described as follows: resazurin metabolic signal in A549 cells – cell-based, resazurin fluorescence, 24 h, PK04 Diversity Set, profiling panel (AID 1171). Note: test concentration not given here. As to conditions: A549 viability, higher = more signal, called active from +8 up or from −8 down. (In general: The colour change of resazurin is a common sign of viable cells or microbes.)

Active and inactive are the calls of the source.

Sequence of NADPH oxidase 4 (Homo sapiens) (Q9NPH5 whole entry, looked up): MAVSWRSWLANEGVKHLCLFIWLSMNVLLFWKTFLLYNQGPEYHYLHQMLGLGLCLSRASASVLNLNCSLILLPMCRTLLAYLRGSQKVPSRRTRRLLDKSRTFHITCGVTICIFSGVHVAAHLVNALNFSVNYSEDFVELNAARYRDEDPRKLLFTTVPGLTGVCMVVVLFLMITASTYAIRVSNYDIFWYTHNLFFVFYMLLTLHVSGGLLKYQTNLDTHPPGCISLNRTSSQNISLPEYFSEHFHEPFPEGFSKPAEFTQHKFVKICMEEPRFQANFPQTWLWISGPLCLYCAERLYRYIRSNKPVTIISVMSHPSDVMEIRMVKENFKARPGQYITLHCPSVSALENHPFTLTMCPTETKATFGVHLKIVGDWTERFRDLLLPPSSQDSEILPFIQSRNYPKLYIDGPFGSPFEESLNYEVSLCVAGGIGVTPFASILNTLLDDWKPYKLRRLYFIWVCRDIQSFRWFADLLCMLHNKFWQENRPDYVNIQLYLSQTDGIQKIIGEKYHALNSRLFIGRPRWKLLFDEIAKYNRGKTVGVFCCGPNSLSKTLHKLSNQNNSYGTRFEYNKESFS
Sequence of NADPH oxidase 2 (Homo sapiens) (P04839 whole entry, looked up): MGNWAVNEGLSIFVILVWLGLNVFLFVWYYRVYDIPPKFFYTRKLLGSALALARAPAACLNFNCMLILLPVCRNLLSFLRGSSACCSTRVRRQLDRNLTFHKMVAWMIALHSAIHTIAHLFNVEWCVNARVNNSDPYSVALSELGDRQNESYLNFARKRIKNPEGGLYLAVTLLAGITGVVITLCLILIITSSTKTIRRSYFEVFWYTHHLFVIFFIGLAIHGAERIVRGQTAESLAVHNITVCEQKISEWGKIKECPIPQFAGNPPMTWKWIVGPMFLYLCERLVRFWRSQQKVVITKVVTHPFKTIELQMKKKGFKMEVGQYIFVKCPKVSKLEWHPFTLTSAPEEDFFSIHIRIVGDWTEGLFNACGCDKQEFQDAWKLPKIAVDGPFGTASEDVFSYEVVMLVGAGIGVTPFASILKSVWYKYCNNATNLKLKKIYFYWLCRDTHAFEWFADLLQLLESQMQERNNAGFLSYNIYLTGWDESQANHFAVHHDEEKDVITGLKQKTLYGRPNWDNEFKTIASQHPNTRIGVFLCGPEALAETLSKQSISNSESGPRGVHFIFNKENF
Sequence of NADPH oxidase 5 (Homo sapiens) (Q96PH1 whole entry, looked up): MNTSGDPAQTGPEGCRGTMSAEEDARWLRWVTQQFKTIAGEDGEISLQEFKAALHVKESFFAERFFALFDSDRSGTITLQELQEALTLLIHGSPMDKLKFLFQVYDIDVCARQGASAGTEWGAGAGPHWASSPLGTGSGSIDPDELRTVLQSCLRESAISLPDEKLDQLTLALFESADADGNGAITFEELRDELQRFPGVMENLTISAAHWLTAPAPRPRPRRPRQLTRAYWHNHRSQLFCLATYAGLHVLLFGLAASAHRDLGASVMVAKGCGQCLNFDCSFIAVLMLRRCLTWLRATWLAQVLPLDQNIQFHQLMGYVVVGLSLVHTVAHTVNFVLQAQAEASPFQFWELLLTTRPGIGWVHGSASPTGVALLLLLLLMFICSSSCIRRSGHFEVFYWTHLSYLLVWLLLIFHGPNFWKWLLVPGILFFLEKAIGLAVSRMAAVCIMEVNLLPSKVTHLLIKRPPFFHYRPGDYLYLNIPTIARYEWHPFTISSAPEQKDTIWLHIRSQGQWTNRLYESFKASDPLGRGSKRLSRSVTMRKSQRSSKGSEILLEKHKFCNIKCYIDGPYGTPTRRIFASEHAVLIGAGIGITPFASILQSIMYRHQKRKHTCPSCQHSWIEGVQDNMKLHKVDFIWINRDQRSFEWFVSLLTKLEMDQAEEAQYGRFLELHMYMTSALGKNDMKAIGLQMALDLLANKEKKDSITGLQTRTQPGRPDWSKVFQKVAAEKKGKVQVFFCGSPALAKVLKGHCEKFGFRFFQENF

For `CC(C)C[C@@H]1NC(=O)[C@H]2C[C@@H](C(=O)NCCCCCC[N+](C)(C)C)[C@@H](c3ccc(O)cc3)N2C1=O`, the z-score in assay [1] was 0.706 (inactive); in assay [3], 1.8 (inactive); in [4] it was 0.459 (inactive); in [5], -3.67 (inactive); in assay [6] it was 0.0558 (inactive); in assay [7], -0.496. Also, the z-score was 1.04 (inactive) in [8]; 1 (inactive) in [9]; -0.306 in assay [10]; -0.547 in assay [11]; -0.304 in assay [12]; -1.01 in assay [13]. Besides, the z-score is -0.0171 in assay [14]; 0.0824 in [15]; -0.575 in assay [16]; 0.177 (inactive) in assay [17]; -0.342 in assay [18]; -0.958 in assay [19]. In assay [20], the z-score was 1.09 (inactive). In [2], the composite z-score is 0.0502.
Consider `Cc1ccc(S[C@]2(C(=O)NC3CC3)CC(=O)N(Cc3cc(C(F)(F)F)cc(C(F)(F)F)c3)[C@@H]2c2ccc(CO)cc2)cc1`, for which the z-score in assay [1] is 0.537 (inactive); in assay [3] it was 1.21 (inactive); in assay [4] it was -0.861 (inactive); in assay [5], 1.08 (inactive); in [6] it was -1.95 (inactive); in assay [7], 0.95. Also, the z-score in [8] is 0.249 (inactive); in assay [9], -0.00878 (inactive); in assay [10] it was 1.78; in [11], 0.902; in [12], 1.69; in [13], 0.445. Further, the z-score is 0.239 in assay [14]; 0.16 in assay [15]; 0.259 in [16]; -0.472 (inactive) in assay [17]; -0.718 in [18]; -0.792 in assay [19]. For the same compound, the z-score in assay [20] is 0.968 (inactive). The composite z-score in [2] was -0.0186.
For `CO[C@H]1COC(=O)CC=C[C@H](C)COC(=O)[C@@H](OCc2ccccc2)C=C[C@@H]1C`, the z-score in [1] is -0.168 (inactive); in [3], 0.733 (inactive); in assay [4], -1.13 (inactive); in [5], -0.858 (inactive); in assay [6] it was -2.2 (inactive); in assay [7], 1.27. Moreover, the z-score was 0.837 (inactive) in [8]; -0.234 (inactive) in assay [9]; 0.164 in assay [10]; -0.696 in [11]; -0.886 in assay [12]; 0.806 in assay [13]. Moreover, the z-score is 0.178 in [14]; -1.73 in assay [15]; 0.96 in [16]; 0.877 (inactive) in [17]; 0.103 in assay [18]; 0.398 in [19]. For the same compound, the z-score in assay [20] was 0.0283 (inactive). In assay [2], the composite z-score was -0.338.
Regarding `O=C(O)[C@@H]1Cc2c([nH]c3ccccc23)[C@@H](c2ccccc2)N1`, the z-score in [1] is 0.327 (inactive); in [3], 0.864 (inactive); in assay [4] it was 0.71 (inactive); in assay [5], 1.46 (inactive); in assay [6], 0.152 (inactive); in assay [7], -0.344. The z-score in assay [8] is 1.04 (inactive); in assay [9], -0.429 (inactive); in [10], -0.614; in assay [11], 0.0265; in assay [12], 1.21; in assay [13], -0.55. For the same compound, the z-score in [14] was 0.424; in assay [15], 0.519; in [16] it was 0.516; in assay [17] it was -0.284 (inactive); in assay [18] it was -0.122; in assay [19] it was 0.0857. Further, the z-score in [20] is 0.216 (inactive). Besides, the composite z-score in assay [2] is -0.202.
Take `COc1ccc([C@H]2C[C@H]3C(Br)=C[C@]2(OC)C(=O)[C@]32CO2)cc1`: the z-score was -0.882 (inactive) in assay [1]; 0.262 (inactive) in assay [3]; 0.0516 (inactive) in [4]; -0.29 (inactive) in [5]; -0.21 (inactive) in assay [6]; -0.242 in assay [7]. The z-score in [8] was 0.0866 (inactive); in assay [9] it was 0.295 (inactive); in assay [10], -0.292; in assay [11], -0.909; in assay [12] it was -0.105; in assay [13], -1.19. Also, the z-score in assay [14] was -2.1; in assay [15], -0.393; in [16], -2.15; in assay [17], -0.414 (inactive); in [18], -1.07; in [19] it was -0.717. For the same compound, in assay [20], the z-score is 0.596 (inactive). Moreover, the composite z-score in assay [2] was -0.0536.
For `Cc1ccc(N2C(=O)c3ccccc3[C@](C)(C(=O)O)[C@@H]2c2ccc(CO)cc2)nc1`, the z-score in [1] is 1.47 (inactive); in assay [3], 0.703 (inactive); in assay [4], -0.228 (inactive); in assay [5], -0.0241 (inactive); in assay [6], -0.211 (inactive); in [7], 0.283. The z-score in assay [8] was 0.775 (inactive); in [9], -0.975 (inactive); in assay [10] it was -0.457; in assay [11], 0.0643; in assay [12], 0.937; in assay [13] it was -0.0479. Moreover, the z-score in assay [14] was -0.231; in assay [15], 0.614; in assay [16], 0.521; in assay [17] it was 0.23 (inactive); in assay [18] it was -0.167; in [19], 0.25. In addition, the z-score in assay [20] is 0.755 (inactive). Besides, the composite z-score in assay [2] is -0.147.
For `CO[C@H]1COC(=O)[C@@H](C)NC(=O)CC=C[C@@H](C)[C@H](OC)COC(=O)CC=C[C@@H]1C`, the z-score in assay [1] was 0.394 (inactive); in assay [3], 1.08 (inactive); in assay [4], -0.211 (inactive); in [5], 0.237 (inactive); in assay [6], -1.58 (inactive); in assay [7], 0.722. Also, the z-score in assay [8] is 0.714 (inactive); in [9] it was 0.981 (inactive); in assay [10], 0.539; in assay [11], 0.606; in assay [12], 0.518; in assay [13], 0.468. In addition, the z-score in [14] is 0.377; in assay [15] it was 0.771; in [16], 1.44; in assay [17], 1.86 (inactive); in [18] it was -0.0629; in [19] it was 1.06. Further, in assay [20], the z-score was 0.775 (inactive). The composite z-score in [2] was 0.0455.
In the case of `COC(=O)c1ccc(C#CC(NP(=O)(c2ccccc2)c2ccccc2)c2ccccc2)cc1` (stereo not given), the z-score in assay [1] was -0.817 (inactive); in [3], 10.2 (active); in [4], 1.16 (inactive); in assay [5] it was 1.04 (inactive); in [6], 0.936 (inactive); in assay [7] it was 0.806. In addition, the z-score in assay [8] is 0.00908 (inactive); in assay [9], -0.556 (inactive); in assay [10], -4.46; in assay [11], -0.341; in assay [12], -0.0724; in [13] it was 0.428. The z-score in assay [14] is -3.15; in [15], -3.5; in assay [16], -0.798; in [17], -0.174 (inactive); in [18], -0.352; in assay [19], -1.3. Also, the z-score in [20] is -0.491 (inactive). In assay [2], this compound showed a composite z-score of 0.0312.
